Among the data in publication PMC7862700, “An all-to-all approach to the identification of sequence-specific readers for epigenetic DNA modifications on cytosine” are binding signal values, retold here.

Holding throughout (assay): DAPPL (digital affinity profiling via proximity ligation, sequencing); 10 mM Tris-HCl pH 7.5, 50 mM NaCl, 1 mM DTT, 4% glycerol, room temperature, 30 min; GST-TFs on glutathione beads, 16-mer random dsDNA library, 0.1% formaldehyde crosslink after washing; high values mean tight binding
The target of one assay is T1, FEV (Homo sapiens, UniProt Q99581 1-238).
T1 sequence: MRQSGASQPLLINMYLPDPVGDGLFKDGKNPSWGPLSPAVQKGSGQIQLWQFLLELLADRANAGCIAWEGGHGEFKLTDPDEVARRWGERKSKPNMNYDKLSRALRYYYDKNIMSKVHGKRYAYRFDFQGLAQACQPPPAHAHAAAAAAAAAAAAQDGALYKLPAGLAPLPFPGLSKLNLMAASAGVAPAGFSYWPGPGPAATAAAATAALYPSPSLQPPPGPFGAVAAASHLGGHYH
As to conditions: protein: recombinant; tags: N-terminal GST; dsDNA, one strand shown. Put shortly: (§1)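 Each value of binding signal is a hexamer's read frequency for a factor divided by the same hexamer's frequency in the tag-only sample. Barcoded, bead-captured GST fusions of human transcription factors made in yeast were pooled with that sample and incubated with 200 nmole of a random double-stranded 16-mer DNA library in Tris/NaCl/DTT/glycerol buffer at room temperature for 30 min. Washing, 0.1% formaldehyde crosslinking, proximity ligation, PCR and Illumina NextSeq500 sequencing followed.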

For a further assay, the target named is ETV5 (Homo sapiens, UniProt P41161 1-510). As to conditions: protein: recombinant; tags: N-terminal GST; dsDNA, one strand shown. Summed up:
as §1

The next assay deals with HSF1 (Homo sapiens, UniProt Q00613 1-529). As to conditions: protein: recombinant; tags: N-terminal GST; chain copies: 3; dsDNA, one strand shown. Put shortly: as §1
A further assay deals with T2, SPIC (Homo sapiens, UniProt Q8N5J4 1-248).
T2 sequence: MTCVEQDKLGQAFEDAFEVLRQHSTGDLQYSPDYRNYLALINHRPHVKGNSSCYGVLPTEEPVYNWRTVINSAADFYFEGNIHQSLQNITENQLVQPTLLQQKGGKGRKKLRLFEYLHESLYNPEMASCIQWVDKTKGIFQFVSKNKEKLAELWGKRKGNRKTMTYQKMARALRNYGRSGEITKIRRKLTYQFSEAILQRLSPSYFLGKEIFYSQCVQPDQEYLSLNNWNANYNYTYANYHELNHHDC
As to conditions: protein: recombinant; tags: N-terminal GST; dsDNA, one strand shown. Summed up:
as §1

The target in the next assay is ELF4 (Homo sapiens, UniProt Q99607 1-663). The following applies: protein: recombinant; tags: N-terminal GST; dsDNA, one strand shown. Put shortly:
as §1

A further assay concerns the target T3, ELK4 (Homo sapiens, UniProt P28324-2 1-405).
T3 sequence: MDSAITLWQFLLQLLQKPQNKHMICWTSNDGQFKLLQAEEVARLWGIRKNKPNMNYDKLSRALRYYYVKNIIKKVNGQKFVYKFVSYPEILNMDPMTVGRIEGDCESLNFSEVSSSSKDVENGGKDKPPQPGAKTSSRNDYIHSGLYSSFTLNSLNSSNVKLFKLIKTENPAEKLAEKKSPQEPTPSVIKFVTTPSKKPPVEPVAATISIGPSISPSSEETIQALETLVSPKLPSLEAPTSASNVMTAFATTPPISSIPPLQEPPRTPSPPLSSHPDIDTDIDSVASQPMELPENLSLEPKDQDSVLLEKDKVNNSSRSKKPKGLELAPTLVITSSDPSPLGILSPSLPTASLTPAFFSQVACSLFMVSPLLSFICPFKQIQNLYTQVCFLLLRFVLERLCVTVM
The following applies: protein: recombinant; tags: N-terminal GST; dsDNA, one strand shown. Put shortly: as §1

In a further assay the target is T4, ETV2 (Homo sapiens, UniProt O00321 1-342).
T4 sequence: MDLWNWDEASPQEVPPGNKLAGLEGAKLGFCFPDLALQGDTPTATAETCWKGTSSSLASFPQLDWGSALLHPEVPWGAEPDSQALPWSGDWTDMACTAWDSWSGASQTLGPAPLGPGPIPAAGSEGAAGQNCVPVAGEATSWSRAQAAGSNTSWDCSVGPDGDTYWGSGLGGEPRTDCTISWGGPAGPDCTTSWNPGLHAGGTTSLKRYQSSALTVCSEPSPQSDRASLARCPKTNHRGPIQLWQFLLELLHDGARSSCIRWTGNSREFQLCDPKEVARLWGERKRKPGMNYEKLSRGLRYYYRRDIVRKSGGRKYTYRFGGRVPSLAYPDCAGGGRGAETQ
The following applies: protein: recombinant; tags: N-terminal GST; dsDNA, one strand shown. Summed up: as §1

The next assay addresses T5, ELF3 (Homo sapiens, UniProt P78545 1-371).
T5 sequence: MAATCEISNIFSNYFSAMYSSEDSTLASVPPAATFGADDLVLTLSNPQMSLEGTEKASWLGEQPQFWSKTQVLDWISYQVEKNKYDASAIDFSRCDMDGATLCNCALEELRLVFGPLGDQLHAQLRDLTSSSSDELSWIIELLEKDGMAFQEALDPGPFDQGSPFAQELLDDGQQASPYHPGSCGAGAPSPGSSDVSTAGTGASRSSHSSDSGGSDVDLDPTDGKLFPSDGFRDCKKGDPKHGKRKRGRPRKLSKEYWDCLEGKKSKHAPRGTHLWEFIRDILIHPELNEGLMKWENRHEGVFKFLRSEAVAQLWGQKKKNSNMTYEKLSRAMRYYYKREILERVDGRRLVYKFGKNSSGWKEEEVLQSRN
The following applies: protein: recombinant; tags: N-terminal GST; dsDNA, one strand shown. Summed up:
as §1

The next assay deals with CRX (Homo sapiens, UniProt O43186 1-299). As to conditions: protein: recombinant; tags: N-terminal GST; dsDNA, one strand shown. Put shortly:
as §1

The target in another assay is ETV1 (Homo sapiens, UniProt P50549 1-477). The following applies: protein: recombinant; tags: N-terminal GST; dsDNA, one strand shown. Summed up:
as §1

For another assay, the target named is T6, ERF (Homo sapiens, UniProt P50548 1-548).
T6 sequence: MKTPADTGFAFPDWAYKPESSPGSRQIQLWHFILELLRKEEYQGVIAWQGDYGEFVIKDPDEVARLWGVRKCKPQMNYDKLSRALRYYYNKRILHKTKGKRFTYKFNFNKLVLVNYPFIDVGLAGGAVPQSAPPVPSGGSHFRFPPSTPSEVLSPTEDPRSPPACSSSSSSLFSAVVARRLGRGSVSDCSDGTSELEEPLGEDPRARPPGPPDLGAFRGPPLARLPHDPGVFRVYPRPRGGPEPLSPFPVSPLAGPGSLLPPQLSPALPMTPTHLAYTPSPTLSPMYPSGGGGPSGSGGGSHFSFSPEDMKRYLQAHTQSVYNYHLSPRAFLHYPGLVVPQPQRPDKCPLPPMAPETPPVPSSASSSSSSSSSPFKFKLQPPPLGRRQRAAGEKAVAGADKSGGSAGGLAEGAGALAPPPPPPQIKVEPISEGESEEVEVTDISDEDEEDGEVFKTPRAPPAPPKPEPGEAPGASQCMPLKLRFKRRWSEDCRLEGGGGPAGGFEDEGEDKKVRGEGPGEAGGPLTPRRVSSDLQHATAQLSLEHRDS
The following applies: protein: recombinant; tags: N-terminal GST; dsDNA, one strand shown. Put shortly: as §1

Another assay has as its target T7, ETV3L (Homo sapiens, UniProt Q6ZN32 1-361).
T7 sequence: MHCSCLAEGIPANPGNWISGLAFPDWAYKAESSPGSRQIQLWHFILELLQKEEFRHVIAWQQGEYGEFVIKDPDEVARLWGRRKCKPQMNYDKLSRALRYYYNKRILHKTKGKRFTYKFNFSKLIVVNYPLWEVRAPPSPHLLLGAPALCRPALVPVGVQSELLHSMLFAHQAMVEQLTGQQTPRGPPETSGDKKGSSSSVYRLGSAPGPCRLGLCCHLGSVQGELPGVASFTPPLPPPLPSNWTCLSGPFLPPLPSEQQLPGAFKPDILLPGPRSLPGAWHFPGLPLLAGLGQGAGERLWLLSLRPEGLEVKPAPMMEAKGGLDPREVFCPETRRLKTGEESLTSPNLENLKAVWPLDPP
As to conditions: protein: recombinant; tags: N-terminal GST; dsDNA, one strand shown. Put shortly:
as §1

The target of a further assay is T8, ETS2 (Homo sapiens, UniProt P15036 1-469).
T8 sequence: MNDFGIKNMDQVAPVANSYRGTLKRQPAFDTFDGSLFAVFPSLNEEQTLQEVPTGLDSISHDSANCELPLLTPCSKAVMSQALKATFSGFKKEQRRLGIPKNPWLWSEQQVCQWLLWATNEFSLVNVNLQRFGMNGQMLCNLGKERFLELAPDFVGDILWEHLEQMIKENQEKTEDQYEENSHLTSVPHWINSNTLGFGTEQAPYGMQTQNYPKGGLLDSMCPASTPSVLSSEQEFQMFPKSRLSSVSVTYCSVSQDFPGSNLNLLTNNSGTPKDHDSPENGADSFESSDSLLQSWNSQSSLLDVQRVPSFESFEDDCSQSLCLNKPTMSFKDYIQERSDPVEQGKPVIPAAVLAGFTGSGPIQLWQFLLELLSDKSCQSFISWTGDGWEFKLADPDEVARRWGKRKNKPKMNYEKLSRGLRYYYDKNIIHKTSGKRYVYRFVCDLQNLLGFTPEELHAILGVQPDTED
The following applies: protein: recombinant; tags: N-terminal GST; dsDNA, one strand shown. Summed up: as §1

Another assay addresses T9, SPDEF (Homo sapiens, UniProt O95238 1-335).
T9 sequence: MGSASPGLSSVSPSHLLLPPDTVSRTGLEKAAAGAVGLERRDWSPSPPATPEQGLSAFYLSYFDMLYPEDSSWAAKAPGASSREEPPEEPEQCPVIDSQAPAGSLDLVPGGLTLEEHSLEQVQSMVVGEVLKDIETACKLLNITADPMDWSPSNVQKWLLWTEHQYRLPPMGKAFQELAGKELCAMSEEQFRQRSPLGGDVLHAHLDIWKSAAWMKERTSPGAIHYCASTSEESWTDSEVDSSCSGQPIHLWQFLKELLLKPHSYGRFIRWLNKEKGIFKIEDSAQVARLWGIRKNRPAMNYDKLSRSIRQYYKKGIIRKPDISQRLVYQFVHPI
As to conditions: protein: recombinant; tags: N-terminal GST; dsDNA, one strand shown. Put shortly: as §1

For another assay, the target named is T10, ETV7 (Homo sapiens, UniProt Q9Y603 1-341).
T10 sequence: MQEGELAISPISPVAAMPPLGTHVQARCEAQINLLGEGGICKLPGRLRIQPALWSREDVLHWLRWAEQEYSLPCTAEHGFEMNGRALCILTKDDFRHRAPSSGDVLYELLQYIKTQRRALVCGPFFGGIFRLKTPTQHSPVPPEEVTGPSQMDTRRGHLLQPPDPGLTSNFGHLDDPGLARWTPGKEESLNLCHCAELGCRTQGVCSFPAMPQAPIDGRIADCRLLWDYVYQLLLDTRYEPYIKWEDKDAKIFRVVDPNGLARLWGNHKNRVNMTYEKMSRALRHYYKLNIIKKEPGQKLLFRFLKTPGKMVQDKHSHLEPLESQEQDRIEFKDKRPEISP
As to conditions: protein: recombinant; tags: N-terminal GST; dsDNA, one strand shown. Summed up:
as §1

The next assay has as its target T11, ELF5 (Homo sapiens, UniProt Q9UKW6-2 1-255).
T11 sequence: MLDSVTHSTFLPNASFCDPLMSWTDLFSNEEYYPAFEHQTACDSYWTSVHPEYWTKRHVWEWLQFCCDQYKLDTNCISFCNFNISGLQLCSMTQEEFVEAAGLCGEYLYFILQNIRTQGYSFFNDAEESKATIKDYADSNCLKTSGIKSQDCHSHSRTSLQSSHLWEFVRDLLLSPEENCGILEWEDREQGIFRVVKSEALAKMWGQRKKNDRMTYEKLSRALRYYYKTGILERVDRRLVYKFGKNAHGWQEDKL
As to conditions: protein: recombinant; tags: N-terminal GST; dsDNA, one strand shown. Summed up: as §1

The target in the next assay is T12, ETV3 (Homo sapiens, UniProt P41162-2 1-143).
T12 sequence: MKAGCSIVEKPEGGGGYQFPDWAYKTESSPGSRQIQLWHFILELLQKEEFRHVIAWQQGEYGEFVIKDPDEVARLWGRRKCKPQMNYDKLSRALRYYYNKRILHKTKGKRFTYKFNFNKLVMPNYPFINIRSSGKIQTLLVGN
As to conditions: protein: recombinant; tags: N-terminal GST; dsDNA, one strand shown. Put shortly:
as §1

The target in another assay is ETV6 (Homo sapiens, UniProt P41212 1-452). As to conditions: protein: recombinant; tags: N-terminal GST; dsDNA, one strand shown. Put shortly:
as §1

Chain of ETV1 (P50549 whole entry): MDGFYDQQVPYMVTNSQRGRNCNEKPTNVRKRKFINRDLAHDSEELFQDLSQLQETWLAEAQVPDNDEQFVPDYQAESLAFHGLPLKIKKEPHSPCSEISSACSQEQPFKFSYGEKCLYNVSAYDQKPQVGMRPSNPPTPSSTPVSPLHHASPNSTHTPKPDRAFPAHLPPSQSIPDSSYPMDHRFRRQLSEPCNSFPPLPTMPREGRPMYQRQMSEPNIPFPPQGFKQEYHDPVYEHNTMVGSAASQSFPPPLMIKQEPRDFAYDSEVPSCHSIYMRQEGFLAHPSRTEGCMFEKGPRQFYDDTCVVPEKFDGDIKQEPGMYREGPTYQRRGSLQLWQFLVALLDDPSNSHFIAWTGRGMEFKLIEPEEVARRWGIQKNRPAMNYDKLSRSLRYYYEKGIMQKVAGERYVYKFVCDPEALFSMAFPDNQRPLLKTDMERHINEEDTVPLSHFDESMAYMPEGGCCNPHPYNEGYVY
Chain of ELF4 (Q99607 whole entry): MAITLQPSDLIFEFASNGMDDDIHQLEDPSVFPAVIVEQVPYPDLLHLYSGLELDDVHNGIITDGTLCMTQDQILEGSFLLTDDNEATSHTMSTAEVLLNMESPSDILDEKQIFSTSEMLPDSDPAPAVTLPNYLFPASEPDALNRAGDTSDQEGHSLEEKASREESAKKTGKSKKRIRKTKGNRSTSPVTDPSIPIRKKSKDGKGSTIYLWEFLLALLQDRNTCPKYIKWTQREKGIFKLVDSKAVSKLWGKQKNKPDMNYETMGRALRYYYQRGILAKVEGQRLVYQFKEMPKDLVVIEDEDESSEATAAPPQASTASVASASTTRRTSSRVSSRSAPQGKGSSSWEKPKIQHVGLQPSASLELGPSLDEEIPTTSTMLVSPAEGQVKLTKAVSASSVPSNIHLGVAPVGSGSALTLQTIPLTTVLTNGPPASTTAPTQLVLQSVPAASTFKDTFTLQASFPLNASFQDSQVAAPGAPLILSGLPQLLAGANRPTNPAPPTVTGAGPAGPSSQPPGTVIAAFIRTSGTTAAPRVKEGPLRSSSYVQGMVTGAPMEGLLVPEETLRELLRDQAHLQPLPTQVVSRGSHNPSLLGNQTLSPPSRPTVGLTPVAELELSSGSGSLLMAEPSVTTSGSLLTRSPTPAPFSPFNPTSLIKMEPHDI
Chain of ETV6 (P41212 whole entry): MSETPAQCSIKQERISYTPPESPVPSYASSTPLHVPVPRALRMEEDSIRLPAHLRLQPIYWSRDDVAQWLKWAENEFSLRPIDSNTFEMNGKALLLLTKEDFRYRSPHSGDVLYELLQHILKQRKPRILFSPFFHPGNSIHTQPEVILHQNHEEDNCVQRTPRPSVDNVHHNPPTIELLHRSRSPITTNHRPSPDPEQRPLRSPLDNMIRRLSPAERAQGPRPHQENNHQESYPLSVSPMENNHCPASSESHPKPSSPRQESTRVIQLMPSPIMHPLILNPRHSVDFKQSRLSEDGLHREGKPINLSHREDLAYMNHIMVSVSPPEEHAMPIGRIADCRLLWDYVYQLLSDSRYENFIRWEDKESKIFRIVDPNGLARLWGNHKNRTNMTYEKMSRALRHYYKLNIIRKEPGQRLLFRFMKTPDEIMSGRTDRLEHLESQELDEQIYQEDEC
Chain of HSF1 (Q00613 whole entry): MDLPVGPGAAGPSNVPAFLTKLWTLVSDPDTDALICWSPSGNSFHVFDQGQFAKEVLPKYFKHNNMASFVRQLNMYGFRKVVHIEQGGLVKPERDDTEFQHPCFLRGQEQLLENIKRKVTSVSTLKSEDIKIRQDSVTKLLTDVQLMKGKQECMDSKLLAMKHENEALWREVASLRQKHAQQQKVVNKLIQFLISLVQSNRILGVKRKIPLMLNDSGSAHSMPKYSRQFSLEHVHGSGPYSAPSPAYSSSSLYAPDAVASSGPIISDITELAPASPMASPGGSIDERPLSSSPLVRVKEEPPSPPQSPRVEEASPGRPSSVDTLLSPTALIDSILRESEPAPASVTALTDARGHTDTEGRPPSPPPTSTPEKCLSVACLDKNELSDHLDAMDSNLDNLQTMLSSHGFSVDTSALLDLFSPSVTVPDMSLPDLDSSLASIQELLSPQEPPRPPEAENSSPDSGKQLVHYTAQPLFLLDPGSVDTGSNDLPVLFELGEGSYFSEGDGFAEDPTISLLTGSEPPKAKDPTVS
Chain of CRX (O43186 whole entry): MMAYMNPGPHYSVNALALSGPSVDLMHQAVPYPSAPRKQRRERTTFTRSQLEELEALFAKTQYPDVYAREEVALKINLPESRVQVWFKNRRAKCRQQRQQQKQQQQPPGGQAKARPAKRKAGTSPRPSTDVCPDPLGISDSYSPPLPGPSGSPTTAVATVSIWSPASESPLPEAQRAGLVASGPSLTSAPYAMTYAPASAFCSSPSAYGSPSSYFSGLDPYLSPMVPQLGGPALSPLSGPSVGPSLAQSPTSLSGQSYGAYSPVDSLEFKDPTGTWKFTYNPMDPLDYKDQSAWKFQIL
Chain of ETV5 (P41161 whole entry): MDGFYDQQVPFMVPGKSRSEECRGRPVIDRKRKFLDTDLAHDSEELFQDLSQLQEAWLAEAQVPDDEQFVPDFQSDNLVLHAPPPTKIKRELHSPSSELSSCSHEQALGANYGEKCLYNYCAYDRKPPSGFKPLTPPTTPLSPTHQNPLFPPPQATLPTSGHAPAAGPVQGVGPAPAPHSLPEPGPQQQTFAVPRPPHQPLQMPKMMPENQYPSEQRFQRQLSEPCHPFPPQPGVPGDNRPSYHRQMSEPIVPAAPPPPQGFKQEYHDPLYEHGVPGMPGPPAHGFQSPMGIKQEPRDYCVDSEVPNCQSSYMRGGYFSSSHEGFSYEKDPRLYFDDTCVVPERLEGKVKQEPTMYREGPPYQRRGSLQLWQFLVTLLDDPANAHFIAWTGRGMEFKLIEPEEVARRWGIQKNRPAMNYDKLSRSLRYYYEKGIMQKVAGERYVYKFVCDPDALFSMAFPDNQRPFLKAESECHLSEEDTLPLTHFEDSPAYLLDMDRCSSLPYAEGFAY

TAATAC: the binding signal was 1.12 fold enrichment (6-mer frequency, TF over GST control) in the assay with FEV; 1.04 fold enrichment (6-mer frequency, TF over GST control) with ETV5; 1.63 fold enrichment (6-mer frequency, TF over GST control) with HSF1; 1.12 fold enrichment (6-mer frequency, TF over GST control) with SPIC; 1.14 fold enrichment (6-mer frequency, TF over GST control) with ELF4; 1.04 fold enrichment (6-mer frequency, TF over GST control) with ELK4. In addition, the binding signal in the assay with ETV2 was 1.16 fold enrichment (6-mer frequency, TF over GST control); in the assay with ELF3, 1.05 fold enrichment (6-mer frequency, TF over GST control); with CRX it was 2.45 fold enrichment (6-mer frequency, TF over GST control); in the assay with ETV1, 1.11 fold enrichment (6-mer frequency, TF over GST control); with ERF, 1.14 fold enrichment (6-mer frequency, TF over GST control); in the assay with ETV3L, 1.1 fold enrichment (6-mer frequency, TF over GST control). The binding signal is 1.12 fold enrichment (6-mer frequency, TF over GST control) in the assay with ETS2; 1.12 fold enrichment (6-mer frequency, TF over GST control) with SPDEF; 1.11 fold enrichment (6-mer frequency, TF over GST control) with ETV7; 1.09 fold enrichment (6-mer frequency, TF over GST control) with ELF5; 1.03 fold enrichment (6-mer frequency, TF over GST control) in the assay with ETV3; 1.12 fold enrichment (6-mer frequency, TF over GST control) with ETV6.
